The text below walks through data of PubChem BioAssay AID1211 (NMMLSC, 2008).

The structures appear in SMILES notation.

For this experiment, the target named is Estrogen receptor (Homo sapiens) (UniProt P03372). Briefly: ERalpha ligand binders by competition, primary screen, cell-based, Cos7 ERalpha-GFP, flow cytometry (AID 1211).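 Further: 0% = DMSO vehicle wells and 100% = no E2-Alexa633 signal left.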 The following applies: fluorescent ligand competition, binding inhibition, at 0.1 µM, stronger effect = higher value.
Estrogen receptor (Homo sapiens), sequence (P03372 whole entry, looked up): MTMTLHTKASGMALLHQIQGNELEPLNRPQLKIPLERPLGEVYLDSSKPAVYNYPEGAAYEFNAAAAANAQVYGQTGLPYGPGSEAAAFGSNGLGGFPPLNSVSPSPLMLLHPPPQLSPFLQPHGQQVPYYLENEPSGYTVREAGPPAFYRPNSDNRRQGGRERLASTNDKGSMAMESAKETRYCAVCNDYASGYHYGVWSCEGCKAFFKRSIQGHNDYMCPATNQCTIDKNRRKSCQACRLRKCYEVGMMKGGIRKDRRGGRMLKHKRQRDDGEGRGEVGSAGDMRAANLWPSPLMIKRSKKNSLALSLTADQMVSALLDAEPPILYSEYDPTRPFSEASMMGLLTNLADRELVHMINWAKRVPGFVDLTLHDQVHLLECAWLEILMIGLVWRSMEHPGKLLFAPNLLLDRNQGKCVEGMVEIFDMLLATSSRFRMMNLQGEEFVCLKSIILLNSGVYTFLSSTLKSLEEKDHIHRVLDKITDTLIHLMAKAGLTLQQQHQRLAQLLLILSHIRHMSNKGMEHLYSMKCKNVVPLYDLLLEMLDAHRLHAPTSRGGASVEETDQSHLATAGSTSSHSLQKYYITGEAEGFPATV
As for `CCOc1ccccc1N1C(=O)NC(=O)C(CCc2ccncc2)(CCc2ccncc2)C1=O`, the inhibition of ligand binding worked out at 24%. Under `C[C@H]1CCC[C@@H](O)CCC/C=C/c2cc(O)cc(O)c2C(=O)O1` stands 74%; under `NC(=O)c1ccc(N=Nc2c(O)[nH]c(=O)[nH]c2=O)cc1`, 14%. In the case of `CC(=O)c1ccc2c(c1)C1C(Cl)C(Sc3ccccc3[N+](=O)[O-])CC1C(c1ccccc1[N+](=O)[O-])N2` (configuration not stated) it was 38%. Under `O=C(O)c1cccc2c1NC(C(=O)O)C1CC(Sc3ccccc3[N+](=O)[O-])C(Cl)C21` (configuration not stated) stands 1%. For `Cc1ccc(S(=O)(=O)Cc2ccc(C(=O)N3CCC4(CC3)OCCO4)o2)cc1`, the inhibition of ligand binding was 24%.

Compound `COc1ccc(Cn2c(N)c(C(=O)NCc3ccco3)c3nc4ccccc4nc32)cc1` registered an inhibition of ligand binding of 45%.
